Our source for the inhibition values is PubChem BioAssay AID1220 (Sanford-Burnham Center for Chemical Genomics, 2008).

Hit rate of the full screen: of about 190,000 compounds, about 1,300 (0.68%) were called active. The sample holds actives, similar compounds and a random draw of the others, so the mix is not that of the screen. Values without a mark were called inactive. Cut-off read from the data, not from the text of the source: active = inhibition above about 50%; inactive = the rest.

Chain of Mannose-6-phosphate isomerase (Homo sapiens) (P34949 whole entry, looked up): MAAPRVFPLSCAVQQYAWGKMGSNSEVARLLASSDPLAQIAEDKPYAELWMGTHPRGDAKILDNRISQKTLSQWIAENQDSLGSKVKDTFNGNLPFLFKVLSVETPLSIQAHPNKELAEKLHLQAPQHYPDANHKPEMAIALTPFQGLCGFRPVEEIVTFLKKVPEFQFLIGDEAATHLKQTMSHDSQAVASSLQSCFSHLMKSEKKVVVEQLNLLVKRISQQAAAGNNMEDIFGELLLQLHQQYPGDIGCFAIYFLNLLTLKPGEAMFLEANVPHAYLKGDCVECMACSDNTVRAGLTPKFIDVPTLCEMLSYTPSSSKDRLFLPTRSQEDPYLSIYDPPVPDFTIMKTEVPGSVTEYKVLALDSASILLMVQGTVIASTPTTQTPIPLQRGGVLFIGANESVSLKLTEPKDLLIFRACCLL

This assay has as its target Mannose-6-phosphate isomerase (Homo sapiens) (UniProt P34949). In words: human PMI inhibitors, high substrate, primary screen, biochemical, fluorescence intensity, high mannose 6-phosphate (AID 1220). To be noted: recombinant PMI enzyme, coupled fluorescence intensity; at 20 µM; active compounds read high.
Regarding `COc1ccc(C(=O)Cn2c(Br)nc3c2c(=O)n(C)c(=O)n3C)cc1`, the inhibition (as a rule, the relative decrease from the control value, in per cent) was -3%.
As for `CN(CP(=O)(O)CCc1ccccc1)S(C)(=O)=O`, the figure is 3.2%; as for `CCC(C)NC(=O)C1CCCCN1S(=O)(=O)c1ccc(F)cc1` (stereo not drawn), -2.3%.
With `COc1ccc(NC(=O)CSc2nc(N)c3cc4c(nc3n2)CCCC4)c(OC)c1` the figure was -6.7%; with `Cc1cccc(NC(=O)CS(=O)(=O)c2cn(C)c3ccccc23)c1`, 17.7%; with `Cc1ccc(NC2=C/C(=N/S(=O)(=O)c3cccs3)c3ccccc3C2=O)cc1C`, 31.2%.
As for `Cc1ccc(NC(=S)NC2CCN(Cc3ccccc3)CC2)cc1`, the figure is 8.2%; as for `CCN(CC)c1ccc(/C=N/NC(=S)NCc2ccccc2)c(O)c1`, 1.2%.
As for `Cc1ccc(-c2nc3c(c(=O)c4ccccc4n3C)c(=O)n2-c2ccccc2)cc1`, the inhibition is 0.4%.
As to `Cc1[nH]c(=S)sc1Cc1ccc(F)cc1`, the inhibition is 6.5%.
As for `O=C(COc1cccnc1[N+](=O)[O-])NCc1cccs1`, the figure is 3%; as for `CCOc1ccc(NC(c2ccccn2)c2oc(CO)cc(=O)c2O)cc1` (stereo not drawn), 51.1% (active).
With `Oc1ccc(/C=N/N=C/c2ccc(O)cc2)cc1` the figure was -2.8%.
As to `CN1CCc2ccccc2C1C1CCNCC1` (stereo not drawn), the inhibition is 8.3%.
As for `CCCCc1ccc(-n2nnnc2SCC(=O)Nc2cc(OC)c([N+](=O)[O-])cc2C)cc1`, the figure is 10.1%; as for `Cn1cccc1C(=O)C(=O)Nc1ccccc1`, -5.5%.
As for `Oc1ccc(Cn2ccnc2)c2cccnc12`, the figure is 7.4%; as for `COc1cc(Sc2ccc(C)cc2)c(OC)cc1N`, 67.2% (active); as for `COc1ccccc1C(=O)Nc1nc(N)n(-c2ccccc2)n1`, -3.7%.
With `CCc1nnc(NC(=O)CSc2nnc3c4ccccc4n(C)c3n2)s1` the figure was 2%; with `COc1cc(OC)cc(-c2nc(-c3cccs3)no2)c1`, 10.1%; with `CCn1c(C)nc2cc(C(=O)N/N=C/c3ccccc3C)ccc21`, -6.4%.
Consider `CCN(Cc1ccccc1)C(=O)Cn1cc2c(n1)CCCC2`, for which the inhibition was 10.5%.
For `O=C(Cc1cccc2ccccc12)NCCOc1ccccc1F`, the inhibition is 23.4%.
With `CC1=CC2(O)OCCN(CCO)C2=CC1=O` (stereo not drawn) the figure was 57.4% (active).
As for `CCOC(=O)C1=C(CSc2nc(C)cc(C)c2C#N)OC(N)=C(C#N)C1c1cccs1` (stereo not drawn), the figure is 55.7% (active); as for `O=C(O)c1ccc(COc2ccccc2/C=C2\NC(=O)N(Cc3ccc(F)cc3)C2=O)cc1`, -7.9%; as for `O=C(/C=C/c1ccc(-c2ccccc2[N+](=O)[O-])o1)c1ccc(F)cc1`, 34.1%.
With `Cc1ccc(C)c(S(=O)(=O)Nc2ccccc2C(=O)Nc2cc(C)on2)c1` the figure was 8.8%; with `COc1ccc2nc3ccccc3nc2c1NC(=O)c1ccc(Cl)cc1Cl`, 17.8%.
Consider `N#CC1(c2nc3ccccc3[nH]2)CC1c1ccc2c(c1)OCO2` (stereo not drawn), for which the inhibition was 0.1%.
As for `CCOC(=O)C1=C(C)OC(N)=C(C#N)C1c1ccc(C)o1` (stereo not drawn), the figure is -3.7%; as for `O=C(c1cccc(F)c1)N1CCN(c2cc(N3CCCCC3)c(F)cc2[N+](=O)[O-])CC1`, 15.2%.
As for `O=C(Cn1cncn1)NCc1ccc(Cl)cc1`, the figure is -13.3%; as for `CC1CCCCC1NC(=O)CCCn1c(=S)[nH]c2ccccc2c1=O` (stereo not drawn), -12.4%; as for `CC1(O)C(=O)c2ccccc2N(c2ccccc2)C1=O` (stereo not drawn), -4.8%.
Turning to `CCOC(=O)C(Cc1c(F)cccc1Cl)c1ccno1` (stereo not drawn), the inhibition was -11.3%.
For `CN(C)c1cccc2c1C(=O)c1ccccc1C2=O`, the inhibition was 55.7% (active).
With `Cc1c(Nc2ncnc3nc[nH]c23)c(=O)n(-c2ccccc2)n1C` the figure was 1.1%; with `COc1ccc(NC(=O)CC2C(=O)N(C)C(=S)N2CCc2ccccc2F)cc1` (stereo not drawn), 8.1%; with `CNc1nc2ccccc2n1N`, -3.8%.
As for `O=S(=O)(c1ccc(Br)cc1)N1CCN=C1SCc1cccnc1`, the figure is 0.3%; as for `CCOc1cc(-c2noc(CCCC(N)=O)n2)cc(Br)c1OC`, 15.3%; as for `CCOC(=O)c1c(C)oc2c1c(C(c1cccnc1)N1CCOCC1)c(O)c1ccccc12` (stereo not drawn), 58% (active).
With `COC(=O)c1ccc(OC(=O)c2ccco2)cc1` the figure was -6.2%.
For `COc1cc(CN2CCN(Cc3ccc(C)cc3)C(CCO)C2)cc(OC)c1O` (stereo not drawn), the inhibition is 61.9% (active).
For `O=C1C=C(Nc2ccc(O)cc2)CC(c2ccco2)C1` (stereo not drawn), the inhibition was 60.2% (active).
As to `N#C/C(=C\c1cc(Cl)cc(Cl)c1O)C(=O)NC1CCCCC1`, the inhibition is 66.7% (active).
As for `COC(=O)c1ccc2c(c1)NC(=O)CS2`, the figure is -9.2%.
With `Cc1ccc(N=Cc2cc3c(cc2O)OC(N)=C(C#N)C3c2ccccc2)cc1` (stereo not drawn) the figure was 10.5%; with `COc1ccc(NC(=O)Cn2nc3n(c2=S)CCC3)cc1`, 2.7%.
With `O=C(COc1cccc2c1CCN(Cc1ccc(Cl)cc1)C2=O)N1CCOCC1`, the inhibition was -2.4%.
Turning to `O=C1CN(CC(=O)N2CCCCC2)c2ccccc2O1`, the inhibition was 51.6% (active).
With `COc1cc(-c2nnc(COC(=O)c3cc(C)nc4ccc(C)cc34)o2)cc(OC)c1OC` the figure was 13%; with `COc1cc(C=C2C(=O)c3ccccc3C2=O)cc(OC)c1OC`, -22.9%; with `CC(C)(C)C1CCc2c(sc(NC(=O)CSc3nnc(-c4ccccc4)o3)c2C#N)C1` (stereo not drawn), 15.1%.
With `COc1ccc(OC)c(C2CC(=O)N3CN(c4cccc(Cl)c4)CSC3=C2C#N)c1` (stereo not drawn) the figure was 35%; with `Cc1cc2nc(-c3ccc(SCC(=O)Nc4nccs4)nc3)[nH]c2cc1C`, -0.3%; with `Cc1ccc2nc(SC(C(=O)c3ccccc3)c3ccccc3)nc(C)c2c1` (stereo not drawn), 1.4%.
As for `C=CCOc1cc(OC)c(OC)c(OC)c1`, the figure is 54.8% (active); as for `N#CC1=C(N)OC2=C(C(=O)CCC2)C1c1ccsc1` (stereo not drawn), -1.2%.
As to `Cc1nn(-c2nc3ccccc3s2)c(N)c1-c1ccc(Cl)cc1`, the inhibition is -4.7%.
With `COc1ccc(S(=O)(=O)Nc2ccc(O)c(Sc3ncn[nH]3)c2)cc1` the figure was 13%.
